Reference: PubChem BioAssay
The source made the active and inactive calls.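 Rule for the calls, unless noted: active = compound raises insulin release from rat beta cells at 5 mM glucose, no numeric limit stated; inactive = the rest.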

Legend:
[1] = Wnt pathway potentiators raising nuclear beta-catenin – imaging, WNT3A-conditioned medium, mouse C2C12, NPC library, primary screen (AID 1117326; in the data active = nuclear beta-catenin stimulation mostly above about 4.2%, no sharp cut-off; inactive = mostly below about 10%; note: reference of the scale not given here); settings: stronger effect = higher value
[2] = stimulators of insulin release from INS-1E, primary screen, cell-based, 5 mM glucose, NPC library (AID 1117329); settings: rat INS-1E insulin secretion, at 10 µM, stronger effect = higher value; note: reference of the scale not given here
[3] = growth inhibition of GSK3B-pretreated HCT116 cells – cell-based, CellTiter-Glo, 0.2 to 20 µM (AID 1117336;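 active = compounds lowering colon cancer cell viability after pretreatment blocking the GSK3B kinase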); settings: HCT116 viability after GSK3B inhibitor, at 20 µM, stronger effect = higher value
[4] = inhibition of endothelial tube formation, primary screen, imaging, VEGF stimulated, CD31 staining, tube area, NPC library (AID 1117340;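 active = compound that reduces growth-factor-driven endothelial tube area in a mixed cell culture, no cutoff stated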); settings: VEGF-stimulated ADSC/ECFC co-culture, at 10 µM, stronger effect = higher value
[5] = GLP1 release stimulators, primary, NCI-H716, NPC library (AID 1117341;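 active = compound raises GLP1 secretion from the human gut endocrine cells, with no numeric limit stated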; note: reference of the scale not given here); settings: NCI-H716 cells, at 10 µM, stronger effect = higher value
[6] = HCT116 colon cancer cell growth inhibition, primary screen, CellTiter-Glo luminescence, NPC library (AID 1117342;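 active = compounds that lower survival of HCT116 colon cancer cells in the luminescence readout, no numeric limit stated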); settings: at 20 µM (top of the series)
[7] = reduced SW480 viability measured with CellTiter-Glo, NPC library, primary (AID 1117343;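 active = compounds that lower viability of the colon cancer cells in the luminescence readout, with no numeric limit stated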); settings: CellTiter-Glo luminescence; at 20 µM (top of the series)
[8] = NPC library primary testing for decreased DLD-1 cell viability via CellTiter-Glo (AID 1117346;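 active = compounds that lower survival of DLD-1 colon cancer cells in the luminescence readout, no cutoff given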); settings: DLD-1 viability, CellTiter-Glo luminescence; at 20 µM (top of the series)

Row | SMILES | nuclear beta-catenin stimulation ([1]; at 10 µM) | nuclear beta-catenin stimulation ([1]; stimulation, at 2 µM) [%] | insulin secretion stimulation [2] | viability decrease [3] | tube area decrease [4] | GLP1 secretion stimulation [5] | inhibition of viability [6] | viability decrease (inhibition) [7] | viability decrease (inhibition) [8]
1 | c1ccc2sc(SSc3nc4ccccc4s3)nc2c1 | 2.2% (inactive) | 0.3 | -0.6% (inactive) | -0.8% (inactive) | -4.4% (inactive) | 22.3% (active) | -5.7% (inactive) | -1% (inactive) | -20.5% (inactive)
2 | O=C(O)Cc1csc(-c2ccc(Cl)cc2)n1 | -0.7% (inactive) | -0.2 | 0.4% (inactive) | -4.4% (inactive) | 0.8% (inactive) | -2.9% (inactive) | -9.9% (inactive) | -3.2% (inactive) | -11% (inactive)
3 | C#CC(C)(CC)OC(=O)c1ccccc1C(=O)O (stereo not given) | 3.1% (inactive) | 1.3 | -0.2% (inactive) | -19% (inactive) | -5.2% (inactive) | 3.4% (inactive) | 5.2% (inactive) | 11.9% (inactive) | -12.1% (inactive)
4 | N[C@@H](CSCCCO)C(=O)O | -1.1% (inactive) | 1.4 | -0.6% (inactive) | -4.55% (inactive) | 1.7% (inactive) | -0.3% (inactive) | -17.6% (inactive) | 17.3% (inactive) | -1.1% (inactive)
5 | CCN1CCN(C(=O)N[C@@H](C(=O)N[C@@H]2C(=O)N3[C@@H]2SC(C)(C)[C@H]3C(=O)O)c2ccccc2)C(=O)C1=O | 0.2% (inactive) | 0.9 | -0.5% (inactive) | -21.3% (inactive) | -12.7% (inactive) | -0.4% (inactive) | 23.9% (inactive) | 8.3% (inactive) | -5.2% (inactive)
6 | CCCCCCCCCCCCCCCCCC(=O)[O][Al] | 0.2% (inactive) | -0.8 | 0.8% (inactive) | 2.3% (inactive) | -3.5% (inactive) | -1.2% (inactive) | 5.4% (inactive) | -3.6% (inactive) | -0.7% (inactive)
7 | O=S(=O)(O)c1ccc2nc(-c3ccccc3)[nH]c2c1 | 0.1% (inactive) | 0.5 | -0.6% (inactive) | 5.35% (inactive) | -26.3% (inactive) | 1.9% (inactive) | 6.9% (inactive) | 10.6% (inactive) | -0.25% (inactive)
8 | Nc1ncnc2c1ncn2CCOCP(=O)(O)O | -0.6% (inactive) | 0.1 | -2% (inactive) | -1.45% (inactive) | 11.2% (inactive) | 4% (inactive) | -1.5% (inactive) | 27.9% (inactive) | 6.8% (inactive)
9 | CN(C)CCCOC1(Cc2ccccc2)CCCCCC1 | 6% (inactive) | 5.8 | 4.2% (inactive) | -55.2% (inactive) | 17.7% (inactive) | 6.8% (inactive) | 7.6% (inactive) | 33.2% (inactive) | -33.1% (inactive)
10 | O=[N+]([O-])c1ccc(Oc2ccc(N=C=S)cc2)cc1 | 36.7% (inactive) | 1.6 | -0.5% (inactive) | 97.7% (active) | 108% (active) | -5% (inactive) | 98.9% (active) | 95.7% (active) | 100% (active)
11 | Cc1cc(CCCOc2c(C)cc(-c3noc(C(F)(F)F)n3)cc2C)on1 | 9.7% (inactive) | -3.5 | -0.2% (inactive) | 46.3% (inactive) | -0.1% (inactive) | -4.1% (inactive) | 68.5% (active) | 45.6% (inactive) | 71.8% (active)
12 | CCNC(=O)NCc1cccc(Cl)c1 | -1.7% (inactive) | -0.5 | 2.2% (inactive) | -2% (inactive) | 13.7% (inactive) | -2.9% (inactive) | 1.1% (inactive) | 1.2% (inactive) | -6.8% (inactive)
13 | COc1cc(C(=S)N2CCOCC2)ccc1O | 1.6% (inactive) | 0 | 3.9% (inactive) | -5.7% (inactive) | 1.9% (inactive) | -3.6% (inactive) | -4.3% (inactive) | -4.6% (inactive) | -2.7% (inactive)
14 | N#C[C@H]1C[C@H]2C[C@@H]2N1C(=O)[C@@H](N)C12CC3CC(CC(O)(C3)C1)C2 | 0.4% (inactive) | 1.1 | -2% (inactive) | -4.75% (inactive) | 2.7% (inactive) | 1.4% (inactive) | -5.3% (inactive) | 9.8% (inactive) | 6.25% (inactive)
15 | O=C(O)CNC(=O)CNC(=O)CNC(=O)CSC(=O)c1ccccc1 | -0.8% (inactive) | -1.6 | 1.2% (inactive) | -1.9% (inactive) | -8.3% (inactive) | 4.6% (inactive) | 0.6% (inactive) | 12.5% (inactive) | 14.5% (inactive)
16 | Cc1onc(-c2ccccc2Cl)c1C(=O)Cl | -1.6% (inactive) | -0.5 | 0.3% (inactive) | -16.4% (inactive) | 0.4% (inactive) | 0.1% (inactive) | 0.4% (inactive) | 26.4% (inactive) | 14.3% (inactive)
17 | O=C(NCCc1c[nH]c2ccccc12)c1cccnc1 | 1% (inactive) | 1.7 | -2.7% (inactive) | 6.55% (inactive) | 35.9% (inactive) | 0.6% (inactive) | -5.5% (inactive) | 71.3% (active) | -0.95% (inactive)
18 | CN1CCC(N(Cc2cccs2)c2ccccc2)CC1 | -0.3% (inactive) | 5.8 | 26.2% (active) | 53.9% (active) | -3.7% (inactive) | 10% (inactive) | 49.3% (inactive) | 72.8% (active) | 13.1% (inactive)
19 | Oc1ccccc1 | -0.4% (inactive) | 0.2 | -0.2% (active) | -6.9% (inactive) | -36.6% (inactive) | 0.5% (inactive) | -11.1% (inactive) | 42.7% (inactive) | 0.9% (inactive)
20 | C[C@H](N)C(=O)N[C@@H](C)C(=O)NC1[C@H]2CN(c3nc4c(cc3F)c(=O)c(C(=O)O)cn4-c3ccc(F)cc3F)C[C@@H]12 (stereo not given in full) | 0.2% (inactive) | -2.1 | 3.4% (inactive) | 80.7% (active) | 1.8% (inactive) | 0.7% (inactive) | 27.2% (inactive) | 2.9% (inactive) | -9.3% (inactive)
21 | CCC(=C(CC)c1ccc(OP(=O)(O)O)cc1)c1ccc(OP(=O)(O)O)cc1 | -1.3% (inactive) | 1.7 | -1.8% (inactive) | -26.4% (inactive) | 3.7% (inactive) | -1.8% (inactive) | -0.4% (inactive) | -2.6% (inactive) | 10.2% (inactive)
22 | O=C(Nc1ccc([N+](=O)[O-])cc1)Nc1ccc([N+](=O)[O-])cc1 | 3.2% (inactive) | 1.9 | -3.6% (inactive) | -7.9% (inactive) | 62.3% (active) | -0.9% (inactive) | -44.5% (inactive) | 44.3% (inactive) | -16.4% (inactive)
23 | NC(N)=NN=C(/C=C/c1ccc([N+](=O)[O-])o1)/C=C/c1ccc([N+](=O)[O-])o1 | -3% (active) | 56.2 | 6% (inactive) | 99.3% (active) | 38.8% (active) | -3% (inactive) | 99.5% (active) | 102% (active) | 96% (active)
24 | C=CCN1C(=O)C(CC(C)C)NC1=S (stereo not given) | 0% (inactive) | 0.3 | -1.4% (inactive) | -1.7% (inactive) | -6.4% (inactive) | -4% (inactive) | -4.1% (inactive) | 2.8% (active) | -17.7% (inactive)
25 | N[C@H](Cc1c[nH]c2ccccc12)C(=O)O | 0.6% (inactive) | 1 | 2.7% (inactive) | 6.2% (inactive) | 1.5% (inactive) | -2.5% (inactive) | -1.87% (inactive) | 6.5% (inactive) | 1.8% (inactive)
26 | CCCCOC(=O)CC(CC(=O)OCCCC)(OC(C)=O)C(=O)OCCCC | -0.3% (inactive) | 0.1 | 6.2% (inactive) | 30.4% (inactive) | 2.1% (inactive) | 0.1% (inactive) | 25.9% (inactive) | 62.1% (active) | 26.9% (inactive)
27 | O=C(NN1CCCC1)NS(=O)(=O)c1ccc(Cl)cc1 | -0.5% (inactive) | -0.1 | 33.9% (active) | -3.1% (inactive) | 7% (inactive) | -1.1% (inactive) | 14.2% (inactive) | 0% (inactive) | -2.8% (inactive)
28 | O=C(Nc1ccc(Cl)cc1)Nc1ccc(Cl)c(Cl)c1 | 35.1% (inactive) | 0.3 | -3.4% (inactive) | 92.2% (active) | 103% (active) | -3.2% (inactive) | 84.6% (active) | 116% (active) | 94.1% (active)
29 | Cc1[nH]cnc1C[C@H]1CCc2c(C)c3ccccc3n2C1=O | 9.2% (inactive) | 0.9 | -0.4% (inactive) | 57.2% (active) | 55% (active) | -2.3% (inactive) | 92.8% (active) | 69.2% (active) | 65.3% (active)
30 | O=C1C(c2[nH]c3ccccc3c2O)=Nc2ccccc21 | -0.7% (inactive) | 1.4 | 1.2% (inactive) | 18.2% (inactive) | 27.2% (inactive) | 0.5% (inactive) | 16.9% (inactive) | 24.1% (inactive) | 0.2% (inactive)
